High-throughput results as filed in PubChem BioAssay.
This is a sample that favours compounds with a hit; in the whole collection about 8.3% have one here.
SW480 rerep: DNA re-replication induction in SW480 cells. 1.8% of 340,000 active. Potency, µM (doses to about 46.1 µM), usual class: activators. SW480 DNA re-replication, Hoechst DNA content imaging, 48 h. AID 624297; note: nearly all actives have a fitted effect of over 55% in size
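Hoechst fluorescence of nuclei (405 nm excitation, 500-530 nm emission) measured by plate-scanning imager after 48 hr compound exposure at 37 C; re-replication scored as increased number of nuclei with elevated intensity.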
MCF10A rerep: DNA re-replication induction in MCF 10a cells; 2.9% of 350,000 active; Potency, µM (top dose mostly 46.1 µM), most hits filed as activators; AID 624296; MCF 10A DNA re-replication, Hoechst nuclear intensity, 48 h; note: nearly all actives have a fitted effect of over 50% in size
RORg inh: ROR gamma (mouse) transcription inhibition; P51450; Drosophila S2 Gal4-RORgamma UAS-luciferase reporter, 20 h; Potency, µM (highest dose often 53.6 µM), usual class: inhibitors; 5.4% of 310,000 active; note: nearly all actives have a fitted effect of over 60% in size
Target sequence (P51450 whole entry, looked up, the tested form may be a part): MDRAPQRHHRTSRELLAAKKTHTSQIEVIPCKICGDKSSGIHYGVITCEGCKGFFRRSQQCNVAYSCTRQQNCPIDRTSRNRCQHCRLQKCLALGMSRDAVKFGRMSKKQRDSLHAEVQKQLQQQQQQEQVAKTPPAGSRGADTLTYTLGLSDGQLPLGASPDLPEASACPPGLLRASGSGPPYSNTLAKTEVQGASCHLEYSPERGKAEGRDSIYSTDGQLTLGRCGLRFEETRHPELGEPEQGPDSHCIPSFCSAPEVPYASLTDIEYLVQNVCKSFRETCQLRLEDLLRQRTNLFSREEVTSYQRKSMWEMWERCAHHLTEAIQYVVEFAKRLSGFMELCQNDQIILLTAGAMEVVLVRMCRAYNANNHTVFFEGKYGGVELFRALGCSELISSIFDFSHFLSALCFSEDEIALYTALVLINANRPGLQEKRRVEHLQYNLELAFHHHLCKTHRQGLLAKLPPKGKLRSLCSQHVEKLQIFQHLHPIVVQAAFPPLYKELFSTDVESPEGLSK
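A Gal4/UAS one-hybrid system in insect cells: metallothionein-promoter Gal4–ROR gamma fusion plus Photinus luciferase reporter. Copper sulfate 700 uM final, 20 hr ambient incubation, luminescent detection after 10 min with reagent.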
BCR signal inh: chronic active BCR signaling inhibition; ABC-DLBCL IkBa-CBG/CBR reporter, luminescence ratio, 4 h; Potency, µM (highest dose often 46.1 µM), actives largely listed as inhibitors; 0.05% of 340,000 active; AID 493014; active = well fitted inhibition curve with a large enough effect in the signal ratio, with a control signal flat, not every such curve was filed as active; inconclusive = small, poorly fitted or top-dose-only effect, or effect the other way, or a change in a side signal; the % refers to the signal ratio
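TMD8 ABC-DLBCL cells carrying doxycycline-inducible green luciferase fused to IkappaBalpha plus unfused red luciferase were exposed to compounds (up to 46 uM) for 4 hrs at 37C. Activity came from the overlap-corrected green/red luminescence ratio.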
Gal4-VP16 FLuc: inhibits Gal4-VP16 luciferase reporter, ROR gamma counter-screen; Drosophila S2 Gal4-VP16 UAS-luciferase, luminescence, 20 h; Potency, µM (titrated, usually from 53.6 µM), hits mostly inhibitors; 3.5% of 310,000 active;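 note: Gal4-VP16 expression switched on by copper sulfate through the metallothionein promoter; nearly all actives have a fitted effect of over 50% in size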
Giardia killer: Giardia lamblia killing; Giardia lamblia trophozoite viability; 0.15% of 340,000 active; AID 540267; activity change, % at 7.66 µM, hits read low; in the data active = activity change below about -80%; inconclusive = between about -30% and that limit;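 note: parasites exposed to compound for two days anaerobically before the ATP read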
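Trophozoites 100 cells/well + cpd; 48 hrs, 37 deg C, anaerobic. ATPLite 1-Step added, 15-30 min RT, luminescence read (ATP-based viability).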
A number is an active result; . = inactive; ? = inconclusive; / = no result shown; [ ] = dose if it differs, or a comment. Unless noted, calls come from the whole dose curve; as a rule, active = well fitted curve in the direction sought with a large enough effect; inconclusive = small, poorly fitted or top-dose-only effect, or another doubt; inactive = no such curve, though single readings can be large; an effect the other way counts as inactive or inconclusive.

SMILES | SW480 rerep | MCF10A rerep | RORg inh | BCR signal inh | Gal4-VP16 FLuc | Giardia killer
CC(C)(C)C(=O)Oc1ccc2cc(-c3ccc4ccccc4n3)c(=O)oc2c1 | 23.1µM | 6.51µM | . | . | ? | .
CC(C)Cc1nnc(NC(=O)C2CC(=O)N(c3ccc4c(c3)OCCO4)C2)s1 (stereo not drawn) | . | ? | / | . | / | .
O=C(COC(=O)C1CC1)NC(=O)NCc1ccccc1 | . | . | . | . | . | .
CC(=O)Nc1cccc(/C(C)=N/NC(N)=S)c1 | . | . | ? | . | . | .
CC(=O)Oc1ccc(/C=C2\C=C(c3ccc(C)cc3)OC2=O)cc1 | . | . | 0.45µM | ? | ? | .
O=C(Nc1ccccc1N1CCN(C(=O)c2ccc(Cl)cc2)CC1)c1ccc([N+](=O)[O-])o1 | 16µM | ? | . | ? | ? | -89
Cn1cccc1/C=N/n1c(-c2ccc(Cl)cc2Cl)n[nH]c1=S | . | . | 2.8µM | . | ? | .
CN(C)CCCNC(=O)C(=O)NCC(c1cccs1)S(=O)(=O)c1ccc(F)cc1 (stereo not drawn) | . | . | / | . | / | .
Cc1ccc(NC(=O)Nc2nnc(CSCCOc3ccc(Cl)cc3)s2)cc1 | . | . | . | . | . | .
N/C(=N\OC(=O)c1ccc(Cl)c(Cl)c1)c1ccccn1 | . | . | ? | . | ? | .
Cc1[nH]n(-c2ncc(-c3ccccc3)s2)c(=O)c1C(c1ccc(Br)cc1)C(C#N)C#N (stereo not drawn) | . | ? | 11µM | . | 13µM | .
CC(=O)NCc1ccc(-c2csc(NC(=O)CCc3nc4ccccc4c(=O)[nH]3)n2)s1 | . | . | / | . | / | .
NNc1ccc2c(C(F)(F)F)cc(C(F)(F)F)nc2n1 | . | . | 12.6µM | . | . | .
Nc1ccc2c(c1)nnn2-c1ccccc1 | . | . | ? | ? | . | .
O=c1c(-c2cc(F)cc(F)c2)nc2cnc(N3CCNCC3)nc2n1Cc1ccc(F)cc1 | / | / | 3.16µM | / | 4.47µM | /
c1ccc(-n2ncc3c(NCCCN4CCOCC4)ncnc32)cc1 | . | . | ? | ? | ? | .
Cc1ccccc1NC(=S)NCCC(c1ccccc1)c1ccccc1 | . | ? | 5µM | . | 13µM | .
N#CC1=C(N)NC(=S)C(C(N)=O)C1c1ccc(Cl)cc1Cl (stereo not drawn) | 16.4µM | 14.6µM | ? | ? | ? | .
Cc1cc2[nH]c3ccccc3c2cn1 | . | . | . | ? | . | .
CCC(C)[C@H]1CNCCN1CCC12CC3CC(CC(C3)C1)C2 (stereo partly drawn) | . | . | / | . | / | .
NNc1nc2c(-c3ccc(F)cc3)nnn2c2ccccc12 | ? | 23.1µM | ? | ? | . | .
CCOc1ccc(C(=O)OCC(=O)N2CCOCC2)cc1OCC | . | . | . | . | . | ?
CC1(C)Cc2ccccc2-c2nnc(-c3ccc4ccccc4n3)n21 | . | . | . | . | . | .
O=C(Nc1ccccc1)c1cccc(S(=O)(=O)Nc2cccc(F)c2)c1 | / | / | / | . | / | /
COc1ccc(OC)c(S(=O)(=O)N(C)CC(=O)Nc2ccc3c(c2)OCO3)c1 | . | . | ? | . | . | .
SMILES | SW480 rerep | MCF10A rerep | RORg inh | BCR signal inh | Gal4-VP16 FLuc | Giardia killer
Cc1cccc(OCC(=O)Nc2ccccc2N2CCCCC2)c1C | ? | ? | / | ? | / | .
CCOC(C)(C)C | / | / | . | / | . | /
C[C@H]1C[C@@H]2[C@@H]([C@@H](O)C[C@@]3(C)[C@H]2CC[C@]3(O)C(=O)CO)[C@@]2(C)C=CC(=O)C=C12 | . | . | .[2.98 µM] | / | . | /
COc1ccc(-c2nnc(Nc3nc4c(OC)cccc4s3)o2)cc1 | ? | ? | 11.2µM | ? | 12.6µM | ?
COCCOC(=O)c1ccc(NC(=O)COc2ccc([N+](=O)[O-])cc2)cc1 | . | .[9.22 µM] | . | . | . | .
S=c1[nH]nc(-c2ccccc2Br)n1Cc1ccccc1 | . | . | 4.47µM | . | 6.31µM | .
CN(CC(=O)Nc1c(Cl)cccc1Cl)C(=O)CNC(=O)c1ccc2ccccc2c1 | . | . | / | . | / | .
O=C(Nc1cccc(S(=O)(=O)N2CCCCC2)c1)c1ccc([N+](=O)[O-])o1 | 6.5µM | 16µM | 10µM | ? | ? | -96
Cc1ccc(C)c(S(=O)(=O)N2CCN(C(=O)CCC(=O)NCc3ccc(Cl)cc3Cl)CC2)c1 | . | 20.6µM | / | / | / | .
